PubChem BioAssay (EPA / NIEHS)
Active and inactive are the calls of the source. The calls were made as follows: active = hit-call score of the fitted dose curve at least 0.9, where 1 is the maximum; inactive = score below 0.9.

Legend:
[1] = ATG_GLI_CIS: Attagene CIS-FACTORIAL HepG2 Assay for human Zinc Finger Protein GLI1 (AID 2282945); settings: HepG2, Attagene cis-factorial reporter mRNA, GLI element; actives raise or lower the signal
Summary of the method: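 Bidirectional curve fits relative to DMSO, using reporter mRNA levels from RT-PCR plus capillary electrophoresis. Cells were HepG2 transiently carrying cis-regulated reporter constructs, harvested 24 h after dosing.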

[2] = ATG_GRE_CIS: Attagene CIS-FACTORIAL HepG2 Assay for human Glucocorticoid Response Elements (GRE) (AID 2282947); settings: HepG2 GRE cis-reporter, Attagene multiplex mRNA; actives raise or lower the signal
Summary of the method: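 Multiplexed cis-reporter mRNA induction, HepG2, 24 h post-dose. RT-PCR, FAM-labelled, HpaI-digested amplicons by CE. Bidirectional fit vs DMSO.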

[3] = ATG_ISRE_CIS: Attagene CIS-FACTORIAL HepG2 Assay for human Interferon Regulatory Factor 1 (IRF1) binding to an Interferon-Stimulated Response Element (ISRE) (AID 2282948); settings: HepG2 ISRE cis-reporter (Attagene), mRNA transcription readout; actives raise or lower the signal
Summary of the method: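 Endogenous transcription factor activity read as reporter transcript abundance via RT-PCR and capillary electrophoresis. HepG2 cells transiently transfected, 24 h chemical exposure. Gain or loss fitted against DMSO baseline.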

[4] = ATG_M_32_CIS: Attagene CIS-FACTORIAL HepG2 Assay for M32 Transcription Factor (Internal Marker) (AID 2282949); settings: HepG2 Attagene cis-factorial M32 reporter, mRNA; actives raise or lower the signal;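 also: background control marker of the multiplexed CIS panel rather than a real target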
Summary of the method: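 Using DMSO as baseline, bidirectional curve fits were applied to reporter mRNA signals. These came from transiently transfected HepG2 cells exposed for 24 h, with RNA analysed by RT-PCR, FAM primer extension, HpaI digestion and CE.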

[5] = biological target: Hypoxia-inducible factor 1-alpha (Homo sapiens) (UniProt Q16665); test: ATG_HIF1a_CIS: Attagene CIS-FACTORIAL HepG2 Assay for human Hypoxia Inducible Factor 1 (HIF1A) (AID 2282951); settings: HepG2 Attagene cis-factorial HIF1a reporter transcription; actives raise or lower the signal
Summary of the method: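 Cis-element reporter constructs were transiently transfected into HepG2 cells, which were treated for 24 h; reporter RNA was reverse-transcribed, amplified, labelled and resolved by capillary electrophoresis.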

[6] = biological target: Heat shock factor protein 1 (Homo sapiens) (UniProt Q00613); test: ATG_HSE_CIS: Attagene CIS-FACTORIAL HepG2 Assay for human Heat Shock Transcription Factor 1 (HSE) (AID 2282953); settings: HepG2 HSE cis-reporter, Attagene RNA transcription; actives raise or lower the signal
Summary of the method: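 Endogenous transcription factor activity captured via cis-promoter reporter units transfected into HepG2; treatment lasted 24 h. Fluorescence intensity of reporter fragments analysed with bidirectional curve fitting, DMSO baseline.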

[7] = ATG_MRE_CIS: Attagene CIS-FACTORIAL HepG2 Assay for human Metal Responsive Element (MRE) (AID 2282954); settings: HepG2 MRE cis-reporter transcription, Attagene multiplex; actives raise or lower the signal
Summary of the method: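 Multiplexed cis-reporter assay in human HepG2 liver cells, 24 h incubation with test chemical. Reporter transcripts measured by RT-PCR and capillary electrophoresis; values from bidirectional curve fitting versus DMSO.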

[8] = ATG_PBREM_CIS: Attagene CIS-FACTORIAL HepG2 Assay for human Phenobarbital-responsive Enhancer Module (PBREM) (AID 2282955); settings: HepG2 PBREM cis-reporter, Attagene multiplexed transcription; actives raise or lower the signal
Summary of the method: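 Multiplexed cis-reporter readout in human hepatoma HepG2 cells; PBREM-regulated transcript quantified after 24 h exposure by fluorescent RT-PCR fragment analysis. Signal changes up or down fitted relative to DMSO.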

[9] = biological target: Paired box protein Pax-6 (Homo sapiens) (UniProt P26367); test: ATG_Pax6_CIS: Attagene CIS-FACTORIAL HepG2 Assay for human Paired Box 6 (PAX6) (AID 2282956); settings: HepG2 CIS-FACTORIAL PAX6 reporter transcription, RNA readout; actives raise or lower the signal
Summary of the method: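 Read-out is reporter transcript level, measured by RT-PCR with fluorescent primer extension and capillary electrophoresis after 24 h dosing of transfected HepG2 cells. Activity in either direction fitted relative to DMSO control.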

[10] = ATG_PXRE_CIS: Attagene CIS-FACTORIAL HepG2 Assay for human Pregnane X Receptor Element (PXRE) (AID 2282957); settings: HepG2 Attagene CIS-FACTORIAL PXRE reporter, mRNA; actives raise or lower the signal
Summary of the method: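 Using HepG2 transfected with multiple reporter transcription units, endogenous factor-driven transcription was scored as reporter mRNA after 24 h exposure.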

[11] = ATG_PPRE_CIS: Attagene CIS-FACTORIAL HepG2 Assay for human Peroxisome Proliferator-activated Response Element (PPRE) (AID 2282958); settings: HepG2 PPRE cis-element reporter, Attagene transcription factor profiling; actives raise or lower the signal
Summary of the method: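 DMSO served as negative control and baseline for bidirectional curve fitting. Signal came from PPRE-regulated reporter mRNA in HepG2 cells, measured 24 h post-dosing by RT-PCR, 6-FAM primer extension and capillary electrophoresis.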

[12] = ATG_Sox_CIS: Attagene CIS-FACTORIAL HepG2 Assay for human SRY-box transcription factor (SOX) (AID 2282960); settings: HepG2 Attagene cis-factorial SOX reporter, mRNA; actives raise or lower the signal
Summary of the method: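 Fluorescence-labelled cDNA fragments from reporter transcripts, sized by CE, give the signal. Cells: HepG2, transiently transfected with cis-regulated reporter units. Exposure 24 h; DMSO negative control; bidirectional curve fitting.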

[13] = biological target: Transcription factor Sp1 (Homo sapiens) (UniProt P08047); test: ATG_Sp1_CIS: Attagene CIS-FACTORIAL HepG2 Assay for human Specificity Protein 1 (Sp1) (AID 2282961); settings: HepG2 Sp1 cis-reporter transcription, actives raise or lower the signal
Summary of the method: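 Chemicals are dosed onto HepG2 cells transfected with multiple cis-promoter reporter constructs, and after 24 h reporter RNA is reverse-transcribed, PCR-amplified and resolved by capillary electrophoresis for fluorescence quantitation; activity is scored up or down against DMSO.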

[14] = ATG_SREBP_CIS: Attagene CIS-FACTORIAL HepG2 Assay for human Sterol Regulatory Element Binding (SREBP) (AID 2282962); settings: HepG2 Attagene cis-factorial SREBP reporter, mRNA; actives raise or lower the signal
Summary of the method: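 Endogenous SREBP activity read as cis-element-driven reporter transcript in transiently transfected HepG2, 24 h post-dosing; quantified via RT-PCR plus capillary electrophoresis of fluorescent fragments. Gain or loss of signal fitted relative to DMSO baseline.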

[15] = biological target: Signal transducer and activator of transcription 3 (Homo sapiens) (UniProt P40763); test: ATG_STAT3_CIS: Attagene CIS-FACTORIAL HepG2 Assay for human Signal Transducer and Activator of Transcription 3 (STAT3) (AID 2282963); settings: HepG2, Attagene cis-factorial STAT3 reporter transcription; actives raise or lower the signal
Summary of the method: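 Cis-factorial format: endogenous transcription factors in HepG2 drive transfected reporter units. After 24 h treatment, reporter RNA was reverse-transcribed, amplified, FAM-labelled and HpaI-digested before CE analysis; activity scored in both directions against DMSO.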

[16] = ATG_TA_CIS: Attagene CIS-FACTORIAL HepG2 Assay for human TA Basal Promoter (AID 2282964); settings: HepG2 Attagene CIS-factorial TA basal promoter reporter; actives raise or lower the signal
Summary of the method: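 Fluorescence from labelled RT-PCR reporter fragments, separated by capillary electrophoresis, gives the signal. Cells: HepG2 transiently carrying multiple reporter units, 24 h chemical dosing. Gain or loss relative to DMSO.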

[17] = ATG_M_06_CIS: Attagene CIS-FACTORIAL HepG2 Assay for M06 Transcription Factor (Internal Marker) (AID 2282950); settings: HepG2 Attagene CIS-FACTORIAL M06 internal marker reporter; actives raise or lower the signal
Summary of the method: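 HepG2 liver cells, 24 h exposure. Reporter transcripts from transfected cis-element constructs quantified by RT-PCR/capillary electrophoresis fluorescence. Bidirectional curve fit against DMSO.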

[18] = biological target: Hepatocyte nuclear factor 6 (Homo sapiens) (UniProt Q9UBC0); test: ATG_HNF6_CIS: Attagene CIS-FACTORIAL HepG2 Assay for human Hepatocyte Nuclear Factor 6 (HNF6) (AID 2282952); settings: HepG2 Attagene cis-factorial HNF6 reporter transcription; actives raise or lower the signal
Summary of the method: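 Using cis-element reporters in HepG2 liver cells, the assay tracks endogenous factor-driven transcription 24 h post-dosing. Signal comes from 6-FAM-labelled, HpaI-digested RT-PCR fragments, with gain or loss scored against DMSO.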

[19] = ATG_RORE_CIS: Attagene CIS-FACTORIAL HepG2 Assay for human RAR-related Orphan Receptor Element (RORE) (AID 2282959); settings: HepG2 Attagene cis-factorial RORE reporter, mRNA; actives raise or lower the signal
Summary of the method: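 Transfect HepG2 with MRTUs; treat 24 h; extract RNA; RT with oligo(dT); PCR with reporter-specific primers; 6-FAM primer extension; HpaI digest 2 h at 37 C; capillary electrophoresis. Fit vs DMSO, bidirectional.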

Measured: AC50

Hypoxia-inducible factor 1-alpha (Homo sapiens), sequence (Q16665 whole entry, looked up): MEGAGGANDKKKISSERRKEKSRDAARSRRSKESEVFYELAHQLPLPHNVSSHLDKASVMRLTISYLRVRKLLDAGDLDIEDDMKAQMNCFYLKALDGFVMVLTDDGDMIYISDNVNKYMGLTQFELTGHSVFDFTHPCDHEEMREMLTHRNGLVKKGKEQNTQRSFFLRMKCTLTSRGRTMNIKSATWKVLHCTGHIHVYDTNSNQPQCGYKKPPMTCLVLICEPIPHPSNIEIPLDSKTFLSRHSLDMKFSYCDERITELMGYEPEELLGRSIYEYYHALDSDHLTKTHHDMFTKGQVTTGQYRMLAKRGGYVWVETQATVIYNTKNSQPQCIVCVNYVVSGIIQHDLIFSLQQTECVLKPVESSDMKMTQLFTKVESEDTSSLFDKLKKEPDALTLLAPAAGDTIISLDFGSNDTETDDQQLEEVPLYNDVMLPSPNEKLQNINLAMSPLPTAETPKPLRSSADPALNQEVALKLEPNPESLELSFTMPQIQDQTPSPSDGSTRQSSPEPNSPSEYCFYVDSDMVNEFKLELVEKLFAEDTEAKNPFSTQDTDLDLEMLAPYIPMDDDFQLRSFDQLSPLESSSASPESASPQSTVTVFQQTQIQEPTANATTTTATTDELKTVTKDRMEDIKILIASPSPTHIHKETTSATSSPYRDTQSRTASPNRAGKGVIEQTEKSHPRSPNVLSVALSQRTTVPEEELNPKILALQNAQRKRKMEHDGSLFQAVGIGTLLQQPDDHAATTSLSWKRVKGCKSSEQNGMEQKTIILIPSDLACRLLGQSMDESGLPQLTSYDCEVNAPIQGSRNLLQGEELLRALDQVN
Heat shock factor protein 1 (Homo sapiens), sequence (Q00613 whole entry, looked up, the tested form may be a part): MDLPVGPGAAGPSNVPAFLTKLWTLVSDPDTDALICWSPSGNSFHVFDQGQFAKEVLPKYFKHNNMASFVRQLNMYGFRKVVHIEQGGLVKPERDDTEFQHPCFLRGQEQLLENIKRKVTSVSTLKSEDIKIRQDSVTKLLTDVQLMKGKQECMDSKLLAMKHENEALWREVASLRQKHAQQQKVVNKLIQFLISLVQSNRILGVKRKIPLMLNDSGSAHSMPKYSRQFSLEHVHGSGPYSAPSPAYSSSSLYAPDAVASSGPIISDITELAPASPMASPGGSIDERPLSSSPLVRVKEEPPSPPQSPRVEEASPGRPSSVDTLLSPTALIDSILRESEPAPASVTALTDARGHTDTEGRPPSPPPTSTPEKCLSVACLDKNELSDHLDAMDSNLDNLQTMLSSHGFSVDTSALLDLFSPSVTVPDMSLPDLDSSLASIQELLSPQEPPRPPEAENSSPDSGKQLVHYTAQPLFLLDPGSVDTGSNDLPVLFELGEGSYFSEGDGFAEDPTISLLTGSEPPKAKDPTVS
Paired box protein Pax-6 (Homo sapiens), sequence (P26367 whole entry, looked up): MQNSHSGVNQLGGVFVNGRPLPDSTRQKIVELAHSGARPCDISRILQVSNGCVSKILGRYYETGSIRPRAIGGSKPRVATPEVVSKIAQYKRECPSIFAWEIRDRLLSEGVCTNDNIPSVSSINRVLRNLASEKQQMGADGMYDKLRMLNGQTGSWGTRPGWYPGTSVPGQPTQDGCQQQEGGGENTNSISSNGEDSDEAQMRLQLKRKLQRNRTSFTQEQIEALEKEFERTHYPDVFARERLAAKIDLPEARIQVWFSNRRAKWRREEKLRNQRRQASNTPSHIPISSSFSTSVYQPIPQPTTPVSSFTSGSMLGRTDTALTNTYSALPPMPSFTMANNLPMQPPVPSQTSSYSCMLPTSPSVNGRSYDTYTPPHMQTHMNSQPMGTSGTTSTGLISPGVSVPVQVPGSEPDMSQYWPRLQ
Signal transducer and activator of transcription 3 (Homo sapiens), sequence (P40763 whole entry, looked up): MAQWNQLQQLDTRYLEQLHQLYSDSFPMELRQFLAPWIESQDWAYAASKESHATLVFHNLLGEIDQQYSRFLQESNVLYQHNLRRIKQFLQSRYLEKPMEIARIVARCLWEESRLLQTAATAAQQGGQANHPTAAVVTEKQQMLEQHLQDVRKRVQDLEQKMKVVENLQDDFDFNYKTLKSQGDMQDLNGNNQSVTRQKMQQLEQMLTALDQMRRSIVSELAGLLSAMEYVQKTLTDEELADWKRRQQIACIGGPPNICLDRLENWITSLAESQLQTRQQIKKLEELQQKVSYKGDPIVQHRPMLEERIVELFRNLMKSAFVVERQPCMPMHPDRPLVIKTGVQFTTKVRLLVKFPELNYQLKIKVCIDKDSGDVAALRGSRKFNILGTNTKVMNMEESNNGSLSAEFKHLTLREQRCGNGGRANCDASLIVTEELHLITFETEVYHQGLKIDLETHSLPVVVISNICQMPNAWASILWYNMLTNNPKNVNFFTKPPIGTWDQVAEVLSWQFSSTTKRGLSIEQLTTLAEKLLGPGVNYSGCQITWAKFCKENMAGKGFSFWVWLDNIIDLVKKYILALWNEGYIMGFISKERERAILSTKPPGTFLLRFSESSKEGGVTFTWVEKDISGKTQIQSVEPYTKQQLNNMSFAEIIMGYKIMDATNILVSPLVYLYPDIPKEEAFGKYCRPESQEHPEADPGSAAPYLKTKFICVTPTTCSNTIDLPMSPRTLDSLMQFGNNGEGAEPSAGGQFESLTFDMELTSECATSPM
Transcription factor Sp1 (Homo sapiens), sequence (P08047 whole entry, looked up): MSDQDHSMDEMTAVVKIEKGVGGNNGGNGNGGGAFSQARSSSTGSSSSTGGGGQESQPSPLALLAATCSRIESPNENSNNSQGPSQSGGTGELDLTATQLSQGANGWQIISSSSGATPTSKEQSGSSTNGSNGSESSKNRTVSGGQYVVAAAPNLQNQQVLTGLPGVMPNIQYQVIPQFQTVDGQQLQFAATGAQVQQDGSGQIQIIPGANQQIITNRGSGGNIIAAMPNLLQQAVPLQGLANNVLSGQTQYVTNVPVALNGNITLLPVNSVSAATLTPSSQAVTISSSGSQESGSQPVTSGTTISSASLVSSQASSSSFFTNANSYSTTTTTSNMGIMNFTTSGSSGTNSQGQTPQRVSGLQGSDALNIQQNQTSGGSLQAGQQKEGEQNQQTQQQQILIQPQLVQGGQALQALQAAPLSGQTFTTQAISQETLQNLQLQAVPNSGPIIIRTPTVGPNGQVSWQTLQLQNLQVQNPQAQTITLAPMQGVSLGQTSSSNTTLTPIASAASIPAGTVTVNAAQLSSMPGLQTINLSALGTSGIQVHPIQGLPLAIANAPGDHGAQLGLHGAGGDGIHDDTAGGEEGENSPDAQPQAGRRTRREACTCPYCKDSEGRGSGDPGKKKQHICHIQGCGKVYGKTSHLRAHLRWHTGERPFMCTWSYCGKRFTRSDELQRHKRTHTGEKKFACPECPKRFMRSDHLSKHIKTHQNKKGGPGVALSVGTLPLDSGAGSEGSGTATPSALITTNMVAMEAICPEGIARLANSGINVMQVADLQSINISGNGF
Hepatocyte nuclear factor 6 (Homo sapiens), sequence (Q9UBC0 whole entry, looked up, the tested form may be a part): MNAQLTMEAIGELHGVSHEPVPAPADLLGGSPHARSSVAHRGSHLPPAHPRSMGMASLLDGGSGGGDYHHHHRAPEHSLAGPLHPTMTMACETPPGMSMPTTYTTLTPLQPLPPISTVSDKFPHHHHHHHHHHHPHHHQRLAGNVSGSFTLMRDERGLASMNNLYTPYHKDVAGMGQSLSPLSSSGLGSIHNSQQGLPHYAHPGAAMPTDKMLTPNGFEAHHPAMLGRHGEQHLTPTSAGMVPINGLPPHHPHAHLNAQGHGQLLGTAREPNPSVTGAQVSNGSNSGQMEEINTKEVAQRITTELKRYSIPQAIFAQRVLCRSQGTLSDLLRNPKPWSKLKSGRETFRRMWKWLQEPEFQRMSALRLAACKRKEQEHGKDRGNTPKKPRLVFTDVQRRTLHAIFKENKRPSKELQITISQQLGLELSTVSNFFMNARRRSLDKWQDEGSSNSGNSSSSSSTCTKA

Cc1cccc(O)c1
not listed: [17] | [18] | [19]
inactive: all other assays above

Cc1cc(N)n(-c2ccccc2)n1
active: [10] 39.5 µM
not listed: [2]
inactive: all other assays above

CCCCCCCCOC(C)=O
active: [10] 73.1 µM
not listed: [2] | [8] | [16]
inactive: all other assays above

CCCCCCCCCOS(=O)(=O)O
active: [11] 24 µM
not listed: [2] | [12] | [15] | [18] | [19]
inactive: all other assays above

CC(=O)OCC=C(C)CCC=C(C)CCC=C(C)C
active: [1] 164 µM | [3] 147 µM | [6] 72.3 µM | [7] 100 µM | [8] 175 µM | [9] 63.8 µM | [10] 9.61 µM | [16] 100 µM
not listed: [2] | [12] | [19]
inactive: all other assays above

CN(C)C
not listed: [2] | [11] | [19]
inactive: all other assays above

CN(C)C(=O)Nc1ccccc1
active: [10] 26.5 µM
not listed: [2] | [12]
inactive: all other assays above

COc1ccc(C(C)=O)cc1
not listed: [2] | [11] | [15] | [16]
inactive: all other assays above

CCCCCC1C(=O)CCC1CC(=O)OC (configuration not stated)
not listed: [2] | [6] | [8] | [12] | [19]
inactive: all other assays above
